This note sets out measurements from PubChem BioAssay (EPA / NIEHS).

Inconclusive results are not listed. Active and inactive are the calls of the source. How the source made its calls, unless noted: active means hit-call score of the fitted dose curve at least 0.9, where 1 is the maximum; inactive means score below 0.9.

Read-out in test [1]: Interleukin-8 (IL8), CXCL8 (gene 3576)
Nature of the test: BSK_3C_IL8: BioMAP Diversity Plus: 3C Assay for Interleukin-8 (IL8) Biomarker Activity (AID 2283020). The conditions noted are these: primary human endothelial cells (HUVEC); actives raise or lower the signal. The procedure, abridged: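 Using DMSO-treated wells as the baseline, bidirectional curve fitting was applied to ELISA-measured IL-8 from human umbilical vein endothelial cultures sampled 24 h after compound addition.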

Read-out in test [2]: Monokine induced gamma interferon (MIG), CXCL9 (gene 4283)
Nature of the test: BSK_3C_MIG: BioMAP Diversity Plus: 3C Assay for Monokine induced gamma interferon (MIG) Biomarker Activity (AID 2283021). The settings on record: primary human endothelial cells (HUVEC); actives raise or lower the signal. The procedure, abridged:
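ELISA-measured MIG in dosed HUVEC 3C cultures at 24 h, analysed by bidirectional fitting with DMSO defining baseline activity.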

In test [3] the target is human Vitamin D Receptor (VDR), VDR (gene 7421) (UniProt P11473). Nature of the test: ATG_VDR_TRANS: Attagene TRANS-FACTORIAL HepG2 Assay for human Vitamin D Receptor (VDR) (AID 2283022; active means hit-call score of the fitted dose curve at least 0.9, where 1 is the maximum). In short, it runs like this:
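HepG2 cells were transiently transfected with GAL4-UAS reporter units and a chimeric VDR-Gal4 construct, then dosed for 24 hours. Reporter mRNA was quantified by RT-PCR, fluorescent labeling, HpaI digestion and capillary electrophoresis; gain of signal analysed vs DMSO.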

Test [4] can be described thus: BSK_3C_SRB: Viability Assessment in the BioMAP Diversity Plus: 3C Assay (AID 2283023).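 Further: fitted both ways against DMSO so a hit may be signal rise or drop.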 The settings on record: primary human endothelial cells (HUVEC). The procedure, abridged: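 Human umbilical vein endothelial cells in the 3C system, treated 24 h. Total protein measured by 0.1% sulforhodamine B staining after 10% TCA fixation, read at 560 nm; bidirectional fit versus DMSO.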

Read-out in test [5]: Matrix Metallopeptidase 1 (MMP1), MMP1 (gene 4312)
Nature of the test: BSK_BE3C_MMP1: BioMAP Diversity Plus: BE3C Assay for Matrix Metallopeptidase 1 (MMP1) Biomarker Activity (AID 2283024). The settings on record: primary human bronchial epithelial cells; actives raise or lower the signal. In short, it runs like this:
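In this multiplexed primary-cell system, human bronchial epithelium received chemicals for 24 h before an ELISA for MMP1. Values reflect bidirectional fits normalised to the DMSO baseline.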

Test [6] is described as follows: BSK_3C_Vis: BioMAP Diversity Plus: 3C Assay for Morphology Visualization (AID 2283025).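 Further: fitted both ways so gain or loss versus DMSO counts.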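 On AC50: light microscopy image of cell morphology used as background control.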 The settings on record: primary human endothelial cells (HUVEC). The procedure, abridged: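 Light-microscopy morphology readout, 24 h exposure, human primary umbilical vein endothelium; analysed relative to DMSO with bidirectional fitting.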
Read-out in test [7]: Pselectin, SELP (gene 6403)
Nature of the test: BSK_4H_Pselectin: BioMAP Diversity Plus: 4H Assay for Pselectin Biomarker Activity (AID 2283026). The settings on record: primary human endothelial cells (HUVEC); actives raise or lower the signal. In short, it runs like this:
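Bidirectional fits against DMSO gave the endpoint. Cells: primary human umbilical vein endothelium, chemical-treated for 24 h before ELISA detection of P-selectin.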

Test [8] is described as follows: BSK_4H_SRB: Viability Assessment in the BioMAP Diversity Plus: 4H Assay (AID 2283027).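 Further: cells exposed to compound for 24 h before staining.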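 On AC50: curves fitted both ways versus DMSO so AC50 may be loss or gain.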 The conditions noted are these: primary human endothelial cells (HUVEC). In short, it runs like this: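 Cytotoxicity readout: sulforhodamine B (0.1%) staining of total protein after 10% TCA fixation, measured at 560 nm in human umbilical vein endothelium at 24 h. DMSO set the baseline; fitting was bidirectional.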

Test [9] can be described thus: BSK_BE3C_SRB: Viability Assessment in the BioMAP Diversity Plus: BE3C Assay (AID 2283028). The settings on record: primary human bronchial epithelial cells. The procedure, abridged: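 Human bronchial epithelial primary cells in confluent culture, 24 h after chemical dosing; total protein by 0.1% SRB staining after 10% TCA fixation, read at 560 nm. Bidirectional fitting versus DMSO baseline.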

Read-out in test [10]: Thrombomodulin, THBD (gene 7056)
Nature of the test: BSK_3C_Thrombomodulin: BioMAP Diversity Plus: 3C Assay for Thrombomodulin Biomarker Activity (AID 2283029). The conditions noted are these: primary human endothelial cells (HUVEC); actives raise or lower the signal. The procedure, abridged: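 In a multiplexed primary-cell system, human umbilical vein endothelium received chemical and was assayed 24 h later for thrombomodulin by ELISA. Parallel cultures were SRB-stained (0.1% SRB after 10% TCA fixation, read at 560 nm) to flag cytotoxicity.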

Read-out in test [11]: Urokinase-type plasminogen activator receptor (uPAR), PLAUR (gene 5329)
Nature of the test: BSK_4H_uPAR: BioMAP Diversity Plus: 4H Assay for Urokinase-type plasminogen activator receptor (uPAR) Biomarker Activity (AID 2283030). The conditions noted are these: primary human endothelial cells (HUVEC); actives raise or lower the signal. In short, it runs like this: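 Human umbilical vein endothelial cells in the 4H system, 24 h after chemical dosing. Cell-surface uPAR measured by ELISA, fitted in both directions versus DMSO; cytotoxicity checked by SRB total protein in parallel cultures.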

Read-out in test [12]: Vascular endothelial growth factor receptor 2 (Homo sapiens) (UniProt P35968)
Nature of the test: BSK_4H_VEGFRII: BioMAP Diversity Plus: 4H Assay for Vascular endothelial growth factor receptor 2 (VEGFR2) Biomarker Activity (AID 2283031). The settings on record: primary human endothelial cells (HUVEC); actives raise or lower the signal. In short, it runs like this:
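Primary human umbilical vein endothelial cells (4H system), 24 h exposure; cell-surface VEGFR2 measured by ELISA. Bidirectional fitting versus DMSO; cytotoxicity checked in parallel by SRB total-protein staining.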

Read-out in test [13]: Human Leukocyte Antigen - DR isotype (HLADR), HLA-DRA (gene 3122)
Nature of the test: BSK_BE3C_HLADR: BioMAP Diversity Plus: BE3C Assay for Human Leukocyte Antigen - DR isotype (HLADR) Biomarker Activity (AID 2283032). The settings on record: primary human bronchial epithelial cells; actives raise or lower the signal. In short, it runs like this:
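BioMAP BE3C format: human bronchial epithelium, 24 h compound treatment, ELISA detection of HLA-DR, with bidirectional analysis relative to DMSO.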

Read-out in test [14]: Vascular cell adhesion molecule 1 (VCAM1), VCAM1 (gene 7412)
Nature of the test: BSK_4H_VCAM1: BioMAP Diversity Plus: 4H Assay for Vascular cell adhesion molecule 1 (VCAM1) Biomarker Activity (AID 2283033).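 On outcome: cell-surface VCAM-1 protein measured by ELISA.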 The conditions noted are these: primary human endothelial cells (HUVEC); actives raise or lower the signal. The procedure, abridged: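 In this human endothelial (HUVEC) system, biomarker ELISA was run 24 h after compound addition, and total protein in parallel wells was assessed by SRB at 560 nm; DMSO served as negative control.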

Read-out in test [15]: Interferon-gamma inducible Protein 10 (IP10), CXCL10 (gene 3627)
Nature of the test: BSK_BE3C_IP10: BioMAP Diversity Plus: BE3C Assay for Interferon-gamma inducible Protein 10 (IP10) Biomarker Activity (AID 2283034). The settings on record: primary human bronchial epithelial cells; actives raise or lower the signal. The procedure, abridged: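 BE3C cells (human bronchial epithelial, primary); 24 h exposure; ELISA for IP-10; DMSO-referenced bidirectional fit.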

Read-out in test [16]: Monokine induced gamma interferon (MIG), CXCL9 (gene 4283)
Nature of the test: BSK_BE3C_MIG: BioMAP Diversity Plus: BE3C Assay for Monokine induced gamma interferon (MIG) Biomarker Activity (AID 2283035). The conditions noted are these: primary human bronchial epithelial cells; actives raise or lower the signal. In short, it runs like this: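 hu bronchial epithelial 1° cells, 24 h cpd; MIG by ELISA; bidirectional fit, DMSO = baseline.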

Read-out in test [17]: Transforming growth factor beta 1 (TGFb1), TGFB1 (gene 7040)
Nature of the test: BSK_BE3C_TGFb1: BioMAP Diversity Plus: BE3C Assay for Transforming growth factor beta 1 (TGFb1) Biomarker Activity (AID 2283036;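 further: TGF-b1 protein level measured by ELISA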). The conditions noted are these: primary human bronchial epithelial cells; actives raise or lower the signal. In short, it runs like this:
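TGF-b1 measured via ELISA, 24 h after chemical dosing of human bronchial epithelial cells (BE3C). Overt cytotoxicity assessed in parallel by SRB (0.1%, TCA-fixed, 560 nm); analysis bidirectional relative to DMSO.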

Read-out in test [18]: Plasminogen activator inhibitor-1 (PAI1), SERPINE1 (gene 5054)
Nature of the test: BSK_BE3C_PAI1: BioMAP Diversity Plus: BE3C Assay for Plasminogen activator inhibitor-1 (PAI1) Biomarker Activity (AID 2283037). The conditions noted are these: primary human bronchial epithelial cells; actives raise or lower the signal. The procedure, abridged:
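In this multiplexed primary-cell system, bronchial epithelial cells receive test chemical and are sampled at 24 h. PAI-1 is read by ELISA, with DMSO serving as negative control for bidirectional fitting.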

Read-out in test [19]: urokinase plasminogen activator (uPA), PLAU (gene 5328)
Nature of the test: BSK_BE3C_uPA: BioMAP Diversity Plus: BE3C Assay for urokinase plasminogen activator (uPA) Biomarker Activity (AID 2283038).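 On outcome: uPA protein level quantified by ELISA in cell cultures; uPA read one day after compound addition.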 The conditions noted are these: primary human bronchial epithelial cells; actives raise or lower the signal. In short, it runs like this: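 Primary human bronchial epithelial cells, uPA measured by ELISA 24 h after dosing. Bidirectional change relative to DMSO; cytotoxicity checked in parallel cultures by sulforhodamine B total-protein staining.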

Read-out in test [20]: Urokinase-type plasminogen activator receptor (uPAR), PLAUR (gene 5329)
Nature of the test: BSK_BE3C_uPAR: BioMAP Diversity Plus: BE3C Assay for Urokinase-type plasminogen activator receptor (uPAR) Biomarker Activity (AID 2283039).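 Further: cells exposed to compound for one day before measurement.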 The conditions noted are these: primary human bronchial epithelial cells; actives raise or lower the signal. In short, it runs like this:
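Chemically treated human bronchial epithelial cells (lung primary) are assayed for uPAR by ELISA after 24 h, with data fitted in both directions using DMSO as negative control.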

Sequence of human Vitamin D Receptor (VDR), VDR (gene 7421) (P11473 whole entry, looked up, the tested form may be a part): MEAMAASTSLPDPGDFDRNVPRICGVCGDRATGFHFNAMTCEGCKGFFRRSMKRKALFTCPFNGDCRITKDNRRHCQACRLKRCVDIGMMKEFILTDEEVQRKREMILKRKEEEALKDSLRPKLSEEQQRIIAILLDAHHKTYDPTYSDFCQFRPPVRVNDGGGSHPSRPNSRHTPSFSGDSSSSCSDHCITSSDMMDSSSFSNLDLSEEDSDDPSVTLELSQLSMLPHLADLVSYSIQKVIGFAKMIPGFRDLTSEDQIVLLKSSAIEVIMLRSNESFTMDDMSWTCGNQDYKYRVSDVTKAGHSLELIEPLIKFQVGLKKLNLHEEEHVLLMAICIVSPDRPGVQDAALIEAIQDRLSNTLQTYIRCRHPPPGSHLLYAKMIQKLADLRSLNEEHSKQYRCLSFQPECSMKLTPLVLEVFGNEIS

A word on the AC50: it is the midpoint of the concentration-response curve, whichever way the signal moves. Take `CC(=NC#N)N(C)Cc1ccc(Cl)nc1`: the outcome in test [1], in test [2], in [3], in [4], in [5] and in test [6] was inactive. Further, the outcome in [7], in test [9], in test [10], in [11], in test [12] and in test [13] was inactive. Moreover, the result in test [14], in test [15], in [16], in [17], in test [18] and in test [19] was inactive. Further, in test [20], the result was inactive. Moreover, the concentration at half-maximal activity (AC50) in test [8] was 7.17 µM (active).

In the case of `CN1COCN(Cc2cnc(Cl)s2)C1=N[N+](=O)[O-]`, the outcome in test [1], in test [2], in test [3], in [4], in test [5] and in [6] was inactive. The result in test [7], in test [8], in [9], in test [10], in test [11] and in test [12] was inactive. The outcome in [13], in test [14], in test [15], in [16], in test [17] and in [18] was inactive. Further, the result in test [19] and in test [20] was inactive.

As to `Cc1nn(-c2cc(NS(C)(=O)=O)c(Cl)cc2Cl)c(=O)n1C(F)F`, the result in [1], in [2], in [3], in [4], in test [5] and in [6] was inactive. In addition, the outcome in test [7], in test [8], in [9], in test [10], in [11] and in test [12] was inactive. In addition, the result in [13], in test [14], in [15], in test [16], in test [17] and in test [18] was inactive. Moreover, the outcome in test [19] and in test [20] was inactive.

For `CC(COc1ccc(Oc2ccccc2)cc1)Oc1ccccn1` (stereo not drawn), the outcome in test [1], in test [2], in [3], in test [5], in test [6] and in [7] was inactive. Further, the result in test [8], in test [9], in [10], in test [11], in test [12] and in [13] was inactive. Further, the result in test [14], in test [15], in test [16], in test [17], in test [18] and in [20] was inactive. Also, the AC50 in test [4] was 20 µM (active); in test [19], 17.8 µM (active).

Take `CNC(=O)Oc1cccc2c1OC(C)(C)O2`: the outcome in test [1], in [2], in [3], in test [5], in test [6] and in test [8] was inactive. Moreover, the result in test [9], in test [10], in test [11], in test [12], in test [13] and in test [15] was inactive. Besides, the result in test [16], in [17], in test [19] and in [20] was inactive. The AC50 in test [4] was 20 µM (active); in test [7], 16.7 µM (active); in test [14], 20 µM (active).

Take `CCCCN(CC)c1c([N+](=O)[O-])cc(C(F)(F)F)cc1[N+](=O)[O-]`: the outcome in [1], in test [2], in test [3], in [5], in test [7] and in [8] was inactive. In addition, the outcome in test [9], in test [10], in test [11], in test [12], in test [13] and in test [16] was inactive. Besides, the result in [17], in [19] and in test [20] was inactive. For the same compound, the AC50 in test [4] is 16.4 µM (active); in test [6] it was 39 µM (active); in test [14] it was 20 µM (active); in test [15], 29.9 µM (active).
